{
  "source": "the supplement of paper PMC12494721",
  "conditions_in_all_cases": "incubation time: 27 h, anaerobic, 37 °C",
  "key": {"[1]": {"system": "Clostridium sporogenes DSM 1664", "experiment": "growth (OD595) fold change vs plate DMSO controls (fold change (ratio)); higher = more growth", "outline": "(§1)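 Anaerobic 27 h, 37 °C mGAM 96-well cultures were shaken, then read for absorbance at 595 nm. Values were blank-subtracted and corrected for compound background using 20 µM compound solutions in water. A calibration factor of 5 converted them to OD. Growth is the fold change versus the median of plate DMSO controls. Fold changes above 1.5 were set to NA, and values are the mean of 2 biological replicates.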"}, "Escherichia coli IAI1 [2]": {"system": "Escherichia coli IAI1", "experiment": "growth (OD595) fold change vs plate DMSO controls (fold change (ratio)); higher = more growth", "outline": "as §1"}, "[3]": {"system": "Klebsiella aerogenes DSM 30053", "experiment": "growth (OD595) fold change vs plate DMSO controls (fold change (ratio)); higher = more growth", "outline": "as §1"}, "[4]": {"system": "Ruminococcus gnavus DSM 108212", "experiment": "growth (OD595) fold change vs plate DMSO controls (fold change (ratio)); higher = more growth", "outline": "as §1"}, "[5]": {"system": "Klebsiella aerogenes DSM 30053", "experiment": "fold change of Histamine concentration vs plate DMSO controls (fold change (ratio)); higher = more amine produced, active = hit call of the paper (significant change in both replicates, either direction)", "outline": "(§2)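 Amine values are fold changes relative to DMSO-only wells on the same plate. They derive from 27 h, 37 °C anaerobic mGAM cultures of four gut bacterial strains in 80 µL wells, dosed at 20 µM final, or 50 µM final for sweeteners. Extraction of the whole culture, LC–triple-quadrupole MS in dynamic MRM mode, external calibration curves and within-batch drift correction were used, with 2 biological replicates averaged.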"}, "[6]": {"system": "Clostridium sporogenes DSM 1664", "experiment": "fold change of Tryptamine concentration vs plate DMSO controls (fold change (ratio)); higher = more amine produced, active = hit call of the paper (significant change in both replicates, either direction)", "outline": "as §2"}, "[7]": {"system": "Ruminococcus gnavus DSM 108212", "experiment": "fold change of Tryptamine concentration vs plate DMSO controls (fold change (ratio)); higher = more amine produced, active = hit call of the paper (significant change in both replicates, either direction)", "outline": "as §2"}, "Escherichia coli IAI1 [8]": {"system": "Escherichia coli IAI1", "experiment": "fold change of Putrescine concentration vs plate DMSO controls (fold change (ratio)); higher = more amine produced, active = hit call of the paper (significant change in both replicates, either direction)", "outline": "as §2"}, "[9]": {"system": "Klebsiella aerogenes DSM 30053", "experiment": "fold change of Putrescine concentration vs plate DMSO controls (fold change (ratio)); higher = more amine produced, active = hit call of the paper (significant change in both replicates, either direction)", "outline": "as §2"}, "Escherichia coli IAI1 [10]": {"system": "Escherichia coli IAI1", "experiment": "fold change of Cadaverine concentration vs plate DMSO controls (fold change (ratio)); higher = more amine produced, active = hit call of the paper (significant change in both replicates, either direction)", "outline": "as §2"}, "[11]": {"system": "Klebsiella aerogenes DSM 30053", "experiment": "fold change of Cadaverine concentration vs plate DMSO controls (fold change (ratio)); higher = more amine produced, active = hit call of the paper (significant change in both replicates, either direction)", "outline": "as §2"}, "[12]": {"system": "Ruminococcus gnavus DSM 108212", "experiment": "fold change of 2-Phenylethylamine concentration vs plate DMSO controls (fold change (ratio)); higher = more amine produced, active = hit call of the paper (significant change in both replicates, either direction)", "outline": "as §2"}},
  "note": "Structures can show the parent of a compound that is named as a salt.",
  "data": [
    {"smiles": "CN[C@@H]1[C@@H](O[C@H]2O[C@H](CO)[C@@H](N)[C@H](O)[C@H]2O)OC2C[C@@H](N)[C@@H](O[C@H]3[C@H](O)[C@@H](O)[C@H](N)C[C@@H]3N)OC2[C@@H]1O", "note": "(some centres not stated) [Apramycin] (20 µM)", "values": [
      {"measurement": "growth", "setting": "[1]", "result": 1.18},
      {"measurement": "growth", "setting": "Escherichia coli IAI1 [2]", "result": 0.982},
      {"measurement": "growth", "setting": "[3]", "result": 0.996},
      {"measurement": "growth", "setting": "[4]", "result": 1.03},
      {"measurement": "fold change of Histamine concentration", "setting": "[5]", "result": "1.05 (inactive)"},
      {"measurement": "fold change of Tryptamine concentration", "setting": "[6]", "result": "0.998 (inactive)"},
      {"measurement": "fold change of Tryptamine concentration", "setting": "[7]", "result": "0.96 (inactive)"},
      {"measurement": "fold change of Putrescine concentration", "setting": "Escherichia coli IAI1 [8]", "result": "1 (inactive)"},
      {"measurement": "fold change of Putrescine concentration", "setting": "[9]", "result": "1.05 (inactive)"},
      {"measurement": "fold change of Cadaverine concentration", "setting": "Escherichia coli IAI1 [10]", "result": "1 (inactive)"},
      {"measurement": "fold change of Cadaverine concentration", "setting": "[11]", "result": "1.02 (inactive)"},
      {"measurement": "fold change of 2-Phenylethylamine concentration", "setting": "[12]", "result": "0.905 (inactive)"}
    ]},
    {"smiles": "CC1(C)S[C@@H]2[C@H](NC(=O)[C@H](N)c3ccccc3)C(=O)N2[C@H]1C(=O)O", "note": "[Ampicillin trihydrate] (20 µM)", "values": [
      {"measurement": "growth", "setting": "[1]", "result": 0},
      {"measurement": "growth", "setting": "Escherichia coli IAI1 [2]", "result": 0.431},
      {"measurement": "growth", "setting": "[3]", "result": 0.91},
      {"measurement": "growth", "setting": "[4]", "result": 0},
      {"measurement": "fold change of Histamine concentration", "setting": "[5]", "result": "0.914 (inactive)"},
      {"measurement": "fold change of Tryptamine concentration", "setting": "[6]", "result": "0.01 (active)"},
      {"measurement": "fold change of Tryptamine concentration", "setting": "[7]", "result": "0.0662 (active)"},
      {"measurement": "fold change of Putrescine concentration", "setting": "Escherichia coli IAI1 [8]", "result": "2.31 (active)"},
      {"measurement": "fold change of Putrescine concentration", "setting": "[9]", "result": "1.03 (inactive)"},
      {"measurement": "fold change of Cadaverine concentration", "setting": "Escherichia coli IAI1 [10]", "result": "2.29 (active)"},
      {"measurement": "fold change of Cadaverine concentration", "setting": "[11]", "result": "1.06 (inactive)"},
      {"measurement": "fold change of 2-Phenylethylamine concentration", "setting": "[12]", "result": "0.0431 (active)"}
    ]},
    {"smiles": "Cc1cnc(C(=O)O)c[n+]1[O-]", "note": "[Acipimox] (20 µM)", "values": [
      {"measurement": "growth", "setting": "[1]", "result": 1.05},
      {"measurement": "growth", "setting": "Escherichia coli IAI1 [2]", "result": 0.996},
      {"measurement": "growth", "setting": "[3]", "result": 1.27},
      {"measurement": "growth", "setting": "[4]", "result": 0.959},
      {"measurement": "fold change of Histamine concentration", "setting": "[5]", "result": "0.874 (inactive)"},
      {"measurement": "fold change of Tryptamine concentration", "setting": "[6]", "result": "0.952 (inactive)"},
      {"measurement": "fold change of Tryptamine concentration", "setting": "[7]", "result": "1 (inactive)"},
      {"measurement": "fold change of Putrescine concentration", "setting": "Escherichia coli IAI1 [8]", "result": "1.01 (inactive)"},
      {"measurement": "fold change of Putrescine concentration", "setting": "[9]", "result": "0.998 (inactive)"},
      {"measurement": "fold change of Cadaverine concentration", "setting": "Escherichia coli IAI1 [10]", "result": "1.03 (inactive)"},
      {"measurement": "fold change of Cadaverine concentration", "setting": "[11]", "result": "1.03 (inactive)"},
      {"measurement": "fold change of 2-Phenylethylamine concentration", "setting": "[12]", "result": "1.03 (inactive)"}
    ]},
    {"smiles": "NC[C@@H]1O[C@H](O[C@H]2[C@@H](O)[C@H](O[C@@H]3[C@@H](O)[C@H](N)C[C@H](N)[C@H]3O[C@H]3O[C@H](CO)[C@@H](O)[C@H](O)[C@H]3N)O[C@@H]2CO)[C@H](N)[C@@H](O)[C@@H]1O", "note": "[Paromomycin sulfate] (20 µM)", "values": [
      {"measurement": "growth", "setting": "[1]", "result": 1.06},
      {"measurement": "growth", "setting": "Escherichia coli IAI1 [2]", "result": 0.996},
      {"measurement": "growth", "setting": "[3]", "result": 0.975},
      {"measurement": "growth", "setting": "[4]", "result": 0.984},
      {"measurement": "fold change of Histamine concentration", "setting": "[5]", "result": "0.994 (inactive)"},
      {"measurement": "fold change of Tryptamine concentration", "setting": "[6]", "result": "1.03 (inactive)"},
      {"measurement": "fold change of Tryptamine concentration", "setting": "[7]", "result": "0.999 (inactive)"},
      {"measurement": "fold change of Putrescine concentration", "setting": "Escherichia coli IAI1 [8]", "result": "1.01 (inactive)"},
      {"measurement": "fold change of Putrescine concentration", "setting": "[9]", "result": "1 (inactive)"},
      {"measurement": "fold change of Cadaverine concentration", "setting": "Escherichia coli IAI1 [10]", "result": "0.972 (inactive)"},
      {"measurement": "fold change of Cadaverine concentration", "setting": "[11]", "result": "0.981 (inactive)"},
      {"measurement": "fold change of 2-Phenylethylamine concentration", "setting": "[12]", "result": "0.987 (inactive)"}
    ]},
    {"smiles": "COc1c2occc2c(OC)c2c(=O)cc(C)oc12", "note": "[Khellin] (20 µM)", "values": [
      {"measurement": "growth", "setting": "[1]", "result": 0.981},
      {"measurement": "growth", "setting": "Escherichia coli IAI1 [2]", "result": 0.994},
      {"measurement": "growth", "setting": "[3]", "result": 1.03},
      {"measurement": "growth", "setting": "[4]", "result": 1.11},
      {"measurement": "fold change of Histamine concentration", "setting": "[5]", "result": "1.06 (inactive)"},
      {"measurement": "fold change of Tryptamine concentration", "setting": "[6]", "result": "1 (inactive)"},
      {"measurement": "fold change of Tryptamine concentration", "setting": "[7]", "result": "1.04 (inactive)"},
      {"measurement": "fold change of Putrescine concentration", "setting": "Escherichia coli IAI1 [8]", "result": "1 (inactive)"},
      {"measurement": "fold change of Putrescine concentration", "setting": "[9]", "result": "1.01 (inactive)"},
      {"measurement": "fold change of Cadaverine concentration", "setting": "Escherichia coli IAI1 [10]", "result": "1.02 (inactive)"},
      {"measurement": "fold change of Cadaverine concentration", "setting": "[11]", "result": "0.992 (inactive)"},
      {"measurement": "fold change of 2-Phenylethylamine concentration", "setting": "[12]", "result": "1.09 (inactive)"}
    ]},
    {"smiles": "CCCOc1cc(N)ccc1C(=O)OCCN(CC)CC", "note": "[Propoxycaine hydrochloride] (20 µM)", "values": [
      {"measurement": "growth", "setting": "[1]", "result": 0.975},
      {"measurement": "growth", "setting": "Escherichia coli IAI1 [2]", "result": 1.01},
      {"measurement": "growth", "setting": "[3]", "result": 1},
      {"measurement": "growth", "setting": "[4]", "result": 1.35},
      {"measurement": "fold change of Histamine concentration", "setting": "[5]", "result": "0.991 (inactive)"},
      {"measurement": "fold change of Tryptamine concentration", "setting": "[6]", "result": "1.02 (inactive)"},
      {"measurement": "fold change of Tryptamine concentration", "setting": "[7]", "result": "1.05 (inactive)"},
      {"measurement": "fold change of Putrescine concentration", "setting": "Escherichia coli IAI1 [8]", "result": "0.956 (inactive)"},
      {"measurement": "fold change of Putrescine concentration", "setting": "[9]", "result": "0.986 (inactive)"},
      {"measurement": "fold change of Cadaverine concentration", "setting": "Escherichia coli IAI1 [10]", "result": "0.967 (inactive)"},
      {"measurement": "fold change of Cadaverine concentration", "setting": "[11]", "result": "1.01 (inactive)"},
      {"measurement": "fold change of 2-Phenylethylamine concentration", "setting": "[12]", "result": "1.09 (inactive)"}
    ]}
  ]
}
